DT40 TDP1 no CPT: qHTS for Inhibitors of human tyrosyl-DNA phosphodiesterase 1 (TDP1): qHTS in cells in absence of CPT; DT40 Tdp1-/- hTDP1 cells, no CPT, ATP luminescence, 48 h; Potency, µM (highest dose often 46.2 µM), for inactives: at the highest dose activity change, negative = growth inhibition, hits mostly inhibitors; 420,000 tested, 15% active; note: nearly all actives have a fitted effect of over 55% in size
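Stably hTDP1-transfected Tdp1-null chicken DT40 cells were treated with library compounds minus camptothecin and grown for at least 48 hr at 37 °C, after which cellular ATP was quantified by luminescence.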
TDP1 block: inhibitors of human tyrosyl-DNA phosphodiesterase TDP1. Q9NUW8. recombinant TDP1, AlphaScreen DNA substrate cleavage. Potency, µM (highest dose often 130 µM), inactives show top-dose activity change, negative = inhibition, hits mostly inhibitors. 350,000 tested, 0.28% active. AID 485290; note: nearly all actives have a fitted effect of over 40% in size
Target sequence (Q9NUW8 whole entry, looked up): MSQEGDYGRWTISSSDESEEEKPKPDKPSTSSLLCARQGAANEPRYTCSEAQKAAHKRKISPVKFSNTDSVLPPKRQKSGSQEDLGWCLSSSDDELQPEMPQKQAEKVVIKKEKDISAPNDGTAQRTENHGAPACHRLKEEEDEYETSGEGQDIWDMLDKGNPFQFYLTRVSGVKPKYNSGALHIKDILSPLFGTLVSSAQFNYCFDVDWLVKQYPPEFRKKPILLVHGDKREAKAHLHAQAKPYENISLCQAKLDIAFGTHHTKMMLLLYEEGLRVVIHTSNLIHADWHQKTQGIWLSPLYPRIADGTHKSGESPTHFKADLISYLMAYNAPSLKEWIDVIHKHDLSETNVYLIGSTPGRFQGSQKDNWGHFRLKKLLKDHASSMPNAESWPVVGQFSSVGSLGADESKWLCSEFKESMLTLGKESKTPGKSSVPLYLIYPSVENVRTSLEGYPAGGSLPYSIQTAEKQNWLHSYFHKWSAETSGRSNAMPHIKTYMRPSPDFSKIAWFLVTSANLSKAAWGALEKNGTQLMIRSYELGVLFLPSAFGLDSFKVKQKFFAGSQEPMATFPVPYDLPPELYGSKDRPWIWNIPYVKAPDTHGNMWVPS
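Here, a 5' biotin and 3' phosphotyrosine-FITC DNA oligonucleotide reports Tdp1 activity: intact substrate bridges AlphaScreen beads, while cleavage leaves a 3' phosphate and drops signal. All incubations at room temperature.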
DT40 TDP1 CPT: growth inhibition of DT40 Tdp1-/-;hTDP1 cells with camptothecin (screen for TDP1 inhibitors); 420,000 tested, 12% active; chicken DT40 Tdp1-/-;hTDP1 cells + 20 nM CPT, ATP luminescence, 48 h; Potency, µM (highest dose often 46.2 µM), inactives show at the top dose activity change, negative = growth inhibition, most hits filed as inhibitors; note: nearly all actives have a fitted effect of over 55% in size
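Chicken DT40 Tdp1-/- cells complemented with human TDP1, 400 cells/well, exposed to compounds plus 20 nM camptothecin for at least 48 h at 37 C; viability read as ATP content by CellTiter-Glo luminescence.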
VDR inh: blocks the human vitamin D receptor; AID 504847; Potency, µM, for inactives: max response, negative = inhibition, most hits filed as inhibitors; 400,000 tested, 0.93% active; VDR-SRC2-3 peptide fluorescence polarization, 2 h; P11473
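Inhibition of the VDR/SRC2-3 peptide interaction is quantified by fluorescence polarization. Compounds (23 nl, pintool) incubate with the reagents for 2 hours at ambient room temperature.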
PLK1 PBD inh: inhibitors of human PLK1 polo-box domain binding; Plk1 PBD binding of FITC phosphopeptide, fluorescence polarization; Potency, µM, for the others: max response, negative = inhibition, most hits filed as inhibitors; AID 720504; 360,000 tested, 2.8% active; note: series mostly up to about 57 µM; nearly all actives have a fitted effect of over 65% in size
KAT2A inh: inhibitors of human GCN5L2 histone acetyltransferase. GCN5L2 HAT assay, ThioGlo1 CoA-SH fluorescence. AID 504327. Potency, µM (series often up to 58.9 µM), without a hit: at the highest dose activity change, negative = inhibition, most hits filed as inhibitors. 390,000 tested, 0.21% active
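ThioGlo1-coupled HAT assay: 20nM GCN5L2, 70uM acetyl-CoA, 75uM H3(1-25) peptide, pH 7.5. Fluorescence read at 340/540nm at start and after 20 min at room temperature.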
The depositor's hits bear a star; ? = inconclusive; . = not tested or not shown; [ ] = another dose, or the depositor's remark. Rows were chosen to be rich in hits. Some 18% of all compounds tested hit in one or more screens of this group. Calls come from the whole dose curve; as a rule, active = well fitted curve in the direction sought with a large enough effect; inconclusive = small, poorly fitted or top-dose-only effect, or another doubt; inactive = no such curve, though single readings can be large; an effect the other way counts as inactive or inconclusive. % is set by controls: 0 for no effect and ±100 for the full control effect; potency is the fitted concentration of half-maximal effect.

SMILES	DT40 TDP1 no CPT	TDP1 block	DT40 TDP1 CPT	VDR inh	PLK1 PBD inh	KAT2A inh
NC(=O)c1ccc(NC(=O)CNC(c2ccccc2)c2ccccc2)cc1	3%	.	4%	-13%	-1%	-4%
N#Cc1c(Nc2ccccc2C(F)(F)F)s[nH]c1=O	21µM*	-5%	21µM*	?	27µM*	?
O=C(COc1ccc(S(=O)(=O)N2CCOCC2)cc1)NC1CCCCC1	-24%	1%	-4%	-2%	-11%	1%
CCCn1nnc(NC(=S)NC(=O)C(C)(C)C)n1	?	6%	?	-18%	-17%	-4%
COc1cc(/C=C/C(=O)OCC(=O)c2ccc3c(c2)NC(=O)CO3)ccc1OC(F)F	-16%	-4%	?	?	19µM*	-2%
Cc1ccc(NC(=O)c2cc(S(=O)(=O)N3CCc4ccccc43)ccc2F)cc1Cl	5.8µM*	3%	4.1µM*	13%	.	-9%
CNC(=O)[C@@H]1C[C@H](Sc2nc3ccccc3[nH]2)CN1Cc1cccc(C(F)(F)F)c1	-21%	.	-24%	.	.	.
C=CCNc1ncnc2c1[nH]c1ccc(C)cc12	21µM*	0%	29µM*	3%	-13%	-1%
CCCc1ccc2oc(C(=O)N(C)Cc3nccs3)c(C)c2c1	?	0%	?	-10%	-10%	-10%
CCOC(=O)C1=CN(Cc2cccc(-c3cccnc3)c2)S(=O)(=O)N(C)C1C (configuration not stated)	13µM*	0%[56.1 µM]	?	-6%	-17%	-15%
O=C(NCC(c1ccco1)N1CCCC1)c1sc2ccccc2c1Cl (configuration not stated)	21µM*	7%	?	-16%	-3%	?
C/C(=N\NC(=O)c1cccc(F)c1)c1ccc(NC(=O)Cc2ccccc2)cc1	-4%	-5%	6%	-3%	-1%	1%
CC(C)C[C@H]1CNC(=S)N1C[C@H]1CCCN1C[C@H](CC(C)C)N1C[C@H](Cc2ccccc2)N(CCc2ccccc2)C1=S	21µM*	.	?	.	3%	.
CCCN(CCC)S(=O)(=O)c1ccc(Cl)c([N+](=O)[O-])c1	15µM*	3%	?	9%	-12%	2%
Cc1ccc(Cl)cc1NC(=O)c1cc2ccccc2cc1O	2.9µM*	6%	2.6µM*	-18%	0%	-15%
Cc1[nH][nH]c(=O)c1C(c1c(C)[nH][nH]c1=O)c1cn(Cc2ccc(F)cc2)c2ccccc12	5.2µM*	8%	6.5µM*	?	?	-4%
Cc1ccc(S(=O)(=O)Nc2ccc3nc(C)oc3c2)cc1	10µM*	.	18µM*	-8%	-7%	.
Cc1ccc(CN2C(=O)C(CC(C)C)Nc3ncnc(N4CCOCC4)c32)cc1 (configuration not stated)	-27%	2%	-9%	-8%	-11%	-1%
CC(=O)Nc1ccc(-c2csc(Nc3ccc(S(N)(=O)=O)cc3)n2)cc1	-4%	0%	9%	-14%	-8%	-2%
COc1cccc(NC(=O)C2(C)CCN2C(=O)Cc2ccc(-c3ccccc3)cc2)c1 (configuration not stated)	15µM*	.	?	.	-1%	.
Cn1cccc1/C=N/n1c(-c2ccco2)n[nH]c1=S	1%	5%	16%	20%	-5%	-9%
